Data published in PMC4336329 (PLoS ONE, 2015).
Out of some 310,000 compounds screened, about 2,200 (0.71%) showed an effect of 50% or more. The effect is printed as a negative number. This is one part of a sample in which strong results are shown more often than they occur.

target: human ether-à-go-go-related gene (hERG) potassium channel (human, UniProt Q12809); experiment: primary screen, population patch clamp on CHO cells stably expressing hERG; higher = less effect of the substance
Sequence (Q12809 whole entry, looked up): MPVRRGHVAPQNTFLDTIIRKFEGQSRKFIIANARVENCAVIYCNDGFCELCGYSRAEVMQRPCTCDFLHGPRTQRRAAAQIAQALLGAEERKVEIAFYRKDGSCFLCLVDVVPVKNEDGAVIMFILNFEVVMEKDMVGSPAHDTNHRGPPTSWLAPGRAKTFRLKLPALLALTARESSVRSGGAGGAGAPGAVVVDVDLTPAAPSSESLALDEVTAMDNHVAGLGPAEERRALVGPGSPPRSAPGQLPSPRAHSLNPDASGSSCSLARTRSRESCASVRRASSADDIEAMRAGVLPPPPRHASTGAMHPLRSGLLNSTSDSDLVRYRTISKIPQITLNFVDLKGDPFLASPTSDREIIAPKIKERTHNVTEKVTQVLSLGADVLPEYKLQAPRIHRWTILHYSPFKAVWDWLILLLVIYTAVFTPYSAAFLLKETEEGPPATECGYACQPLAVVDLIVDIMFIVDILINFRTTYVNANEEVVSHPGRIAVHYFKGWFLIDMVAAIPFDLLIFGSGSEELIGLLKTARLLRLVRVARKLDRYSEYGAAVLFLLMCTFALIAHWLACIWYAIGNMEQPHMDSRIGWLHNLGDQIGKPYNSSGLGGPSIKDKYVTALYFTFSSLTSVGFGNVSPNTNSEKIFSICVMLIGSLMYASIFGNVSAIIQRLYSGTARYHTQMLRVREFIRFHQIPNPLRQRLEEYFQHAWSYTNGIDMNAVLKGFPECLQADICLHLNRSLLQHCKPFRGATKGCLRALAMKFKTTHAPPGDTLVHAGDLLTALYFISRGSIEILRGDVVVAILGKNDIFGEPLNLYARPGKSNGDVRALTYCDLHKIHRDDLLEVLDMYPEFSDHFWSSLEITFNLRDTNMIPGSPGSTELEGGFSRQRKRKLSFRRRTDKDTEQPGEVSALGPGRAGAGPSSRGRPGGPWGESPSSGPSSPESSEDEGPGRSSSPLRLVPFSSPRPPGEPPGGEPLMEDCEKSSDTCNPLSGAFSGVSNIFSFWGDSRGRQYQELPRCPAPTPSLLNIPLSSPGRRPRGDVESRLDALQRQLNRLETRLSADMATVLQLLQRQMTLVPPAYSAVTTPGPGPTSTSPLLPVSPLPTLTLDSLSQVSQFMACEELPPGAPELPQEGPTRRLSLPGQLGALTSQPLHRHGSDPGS

| SMILES | hERG current change (%, negative = inhibition) at 1uM [%] |
| --- | --- |
| COc1cc(OC)cc(C(=O)OCC(=O)N(C)c2ccccc2)c1 | 9.32 |
| COc1ccc(-c2cc(C(=O)N3CCN(C(=O)c4ccco4)CC3)[nH]n2)cc1 | -12.7 |
| CN(C/C=C/c1ccccc1[N+](=O)[O-])Cc1ccccc1 | -8.37 |
| CCOC(=O)c1c(-c2ccc(C)cc2C)csc1NC(=O)CSc1nnnn1C | -3.8 |
| Cc1cc(C)n(CCCN2CCC(C(=O)Nc3cccc(-c4cccc(F)c4)c3)CC2)n1 | -59.9 |
| COc1ccc(CNC(=S)Nc2ccc(-c3ccccc3)cc2)cc1 | 6.99 |
| O=C(CCN1CCN(C/C=C/c2ccccc2)CC1)Nc1ccccc1F.O=C(O)C(=O)O | -81.2 |
| O=[N+]([O-])/C=C/c1c(OCc2ccccc2)ccc2ccccc12 | -3.83 |
| Cc1cc(N2CCOCC2)n2cc(-c3ccc(F)cc3)nc2n1 | -34.9 |
| Cc1ccc(NC(=S)NNC(=O)Cn2nc(C(F)F)cc2C(F)F)cc1 | 13.6 |
| CCCCNC(=O)CN(c1ccc(Cl)c(Cl)c1)S(C)(=O)=O | 7.06 |
| CC(=O)Nc1ccc(NC(=O)C(C)Sc2n[nH]c(-c3ccc(C)cc3)n2)cc1 (stereo not drawn) | 8.42 |
| COc1cc2c(c(OC)c1OC)-c1c(cc(OC)c(OC)c1OC)C[C@](C)(O)[C@@H](C)C2 | -58.4 |
| N=c1c(C(=O)NCc2ccco2)cc2c(=O)n3ccccc3nc2n1CC1CCCO1 (stereo not drawn) | -84.3 |
| COc1ccccc1Nc1nc(N)nc(CN2CCN(c3ccccc3F)CC2)n1 | -9.68 |
| COC(=O)c1cc(S(=O)(=O)Nc2cccc(S(N)(=O)=O)c2)oc1C | 8.79 |
| CN(C)CCNc1nc2c(c(=O)[nH]c(=O)n2C)n1CC(O)COc1ccc(Cl)cc1Cl (stereo not drawn) | -30.6 |
| Cn1c(CSCc2ccc(F)cc2)n[nH]c1=S | 13.6 |
| CCCC(c1nnnn1C(C)(C)CC)N1CCN(C2CCCC2)CC1.Cl (stereo not drawn) | -17.8 |
| COc1c(C)cc(C(=O)C2CCCN(Cc3cccc4nccnc34)C2)cc1C (stereo not drawn) | -21.2 |
| O=C1CCCC(O)=C1C1NCCc2ccccc21 (stereo not drawn) | 9.52 |
| COC(=O)/C(=C1/Oc2cc(C)oc(=O)c2S1)C(F)(F)F | 13.6 |
| Cc1cccn2c(=O)c3cc(C(=O)NCC4CCCO4)c(=N)n(C4CCCC4)c3nc12 (stereo not drawn) | -80.3 |

| SMILES | hERG current change (%, negative = inhibition) at 1uM [%] |
| --- | --- |
| Cc1ccccc1Nc1nc(N)nc(COC(=O)c2cccc(S(=O)(=O)N(C)C)c2)n1 | 8.43 |
| CCCN(C(=O)c1ccc(N(C)S(=O)(=O)c2ccc(C)cc2)cc1)C1CCS(=O)(=O)C1 (stereo not drawn) | 14.8 |
| CC(C)Oc1ccc(Cc2n[nH]c(=S)n2Cc2ccccc2)cc1Cl | 5.04 |
| CN1CCN(Cc2nnc3n2-c2ccc(Cl)cc2C(c2ccccc2)=NC3)CC1.O=CO | -31.9 |
| CCC(C)N(C)C(=O)c1cc2ccccc2c(-c2ccccc2Cl)n1 (stereo not drawn) | -5.29 |
| CC(C)(C)NC(=O)/C(=C\C=C\c1ccccc1)NC(=O)c1ccc([N+](=O)[O-])cc1 | 11.2 |
| O=C(NCCCN1CCOCC1)c1onc(CSc2ccccc2)c1C(=O)NCCCN1CCOCC1 | 14.7 |
| O=P1(O)C=C(c2ccccc2)OC(c2ccccc2)=C1 | 14.1 |
| CN(C)c1ccc(CN(C(=O)/C=C/c2ccco2)C2CCS(=O)(=O)C2)cc1 (stereo not drawn) | 11.7 |
| CCOC(=O)CN(C(=O)c1snc(C(N)=O)c1N)C(C(=O)NCCC(C)C)c1ccc(F)cc1 (stereo not drawn) | 7.34 |
| CN(C)c1ccc(/C=C(/NC(=O)c2ccccc2)C(=O)NCCCn2ccnc2)cc1 | 16.1 |
| COc1ccc(-n2c(-c3ccc(Cl)cc3)c[n+]3c2CCCCC3)cc1.[Br-] | 8.19 |
| Cc1oc(-c2ccc(Cl)cc2)nc1CN1CCC(C(=O)N2CCc3ccccc3C2)CC1 | -56.7 |
| O=C(NCCN1CCN(C(=O)c2ccc([N+](=O)[O-])cc2)CC1)C(=O)Nc1ccc(F)cc1 | -84.3 |
| CC1CCN(CCCOc2ccc(OCc3ccccc3)cc2)CC1.O=C(O)C(=O)O | -14.1 |
| Cc1ccc(-n2cc(CN3CCC(CO)(Cc4ccccc4)CC3)cn2)cc1 | -22 |
| O=C(O)C(O)C(O)C(=O)O.O=C(c1ccc(F)cc1)C1CCN(CCn2c(=O)[nH]c3ccccc3c2=O)CC1 | -9.52 |
| O=C(NCC1CCCO1)c1ccc(S(=O)(=O)Nc2ccccc2F)cc1 (stereo not drawn) | 7.53 |
| CCC(=O)N1CCN(c2ccc(OC)cc2[N+](=O)[O-])CC1 | -0.687 |
| O=C(CN1CCN(c2ccc(F)cc2)CC1)Nc1ccc(-n2cnnn2)cc1 | 8.42 |
| COc1ccc(C[C@H]2CN3C(=NC[C@@H]3Cc3ccccc3)N2CCNC(=O)c2ccc(C)c(Br)c2)cc1 | -16.7 |
| CN(C(=O)CSc1nc2ccc(Br)cc2c(=O)n1Cc1ccco1)C1CCS(=O)(=O)C1 (stereo not drawn) | -83.1 |
